Results taken from PubChem BioAssay (NCI).
The panel holds about 79,000 compounds, 15% with a hit somewhere; the sample as a whole holds those more often. Activity calls are given as the source filed them. Rule as the data show it: active = growth inhibition above about 70%; inactive = the rest.

Experiments:
[1] = NCI Yeast Anticancer Drug Screen. Data for the rad52 strain (AID 147);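 also: 0% = growth of vehicle-treated control cultures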; conditions: S. cerevisiae rad52 mutant growth inhibition, active compounds read high
In short: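 Yeast strain carrying a DNA damage repair alteration was exposed to test compounds. Growth inhibition was measured relative to vehicle-treated controls.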

[2] = NCI Yeast Anticancer Drug Screen. Data for the wt1 strain (AID 149);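 also: 0% = growth of vehicle-treated wt1 cultures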; conditions: S. cerevisiae wt1 strain (SPY 50644) growth inhibition, active compounds read high
In short: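 The wt1 strain was treated with compounds, and growth was compared with vehicle-treated cultures to give inhibition.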

[3] = NCI Yeast Anticancer Drug Screen. Data for the rad50EPP+ strain (AID 151);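 also: 0% = growth of vehicle-treated control cultures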; conditions: S. cerevisiae rad50 mutant strain, active compounds read high
In short: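 Yeast strain carrying rad50 alteration (rad50EPP+) exposed to compounds; growth inhibition measured relative to vehicle-treated controls.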

[4] = NCI Yeast Anticancer Drug Screen. Data for the mgt1 strain (AID 153); conditions: S. cerevisiae mgt1 mutant growth inhibition, active compounds read high
In short: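 Yeast mgt1 strain (DNA repair/cell-cycle alteration panel) exposed to compounds; growth inhibition measured relative to vehicle-treated controls.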

[5] = NCI Yeast Anticancer Drug Screen. Data for the rad50 strain (AID 155);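 also: 0% = growth of vehicle-only cultures of the same strain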; conditions: S. cerevisiae rad50 strain growth inhibition, active compounds read high
In short: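 Cells are treated with compound, grown, and their growth is then scored against vehicle-only cultures of the same repair-deficient yeast strain.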

[6] = NCI Yeast Anticancer Drug Screen. Data for the mec2-1 strain (AID 157); conditions: S. cerevisiae mec2-1 strain, active compounds read high
In short: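 mec2-1 yeast strain, carrying an alteration in DNA damage repair or cell cycle control, was exposed to compounds; growth inhibition was measured relative to vehicle-treated controls.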

[7] = NCI Yeast Anticancer Drug Screen. Data for the sgs1 mgt1 strain (AID 161);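 also: 0% = growth of cultures given vehicle only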; conditions: S. cerevisiae sgs1 mgt1 strain, active compounds read high
In short: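 Growth of a repair-deficient yeast mutant was monitored after compound treatment and expressed as inhibition relative to vehicle-treated cultures.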

[8] = NCI Yeast Anticancer Drug Screen. Data for the CLN2oe strain (AID 163);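 also: 0% = growth of vehicle-only control cultures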; conditions: S. cerevisiae CLN2oe strain, active compounds read high
In short: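 Yeast cells carrying a defined cell-cycle control alteration were exposed to test compounds. Growth inhibition was scored against vehicle-treated control cultures.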

[9] = NCI Yeast Anticancer Drug Screen. Data for the cln2 rad14 strain (AID 165);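 also: 0% = growth equal to vehicle treated cultures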; conditions: S. cerevisiae cln2 rad14 strain, active compounds read high
In short: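 Yeast carrying cln2 and rad14 alterations (cell cycle control and DNA damage repair) were exposed to compounds. Growth inhibition was measured against vehicle-treated controls.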

[10] = NCI Yeast Anticancer Drug Screen. Data for the bub3 strain (AID 167); conditions: S. cerevisiae bub3 mutant strain, active compounds read high
In short: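 Part of a panel of yeast mutants defective in DNA damage repair or cell cycle regulation. Each strain is grown with compound, and inhibition is calculated relative to solvent-treated cultures.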

[11] = NCI Yeast Anticancer Drug Screen. Data for the wt2 strain (AID 169);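 also: 0% = growth of vehicle-treated yeast cultures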; conditions: S. cerevisiae wt2 strain growth inhibition, active compounds read high
In short: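 Yeast cells were exposed to test compounds, and growth inhibition was measured relative to vehicle-treated controls.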

[12] = NCI Yeast Anticancer Drug Screen. Data for the mlh1 strain (AID 171);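 also: 0% = growth of vehicle-treated control cultures of the same strain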; conditions: S. cerevisiae mlh1 strain growth inhibition, active compounds read high
In short: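 Yeast carrying a defined genetic alteration in DNA damage repair or cell cycle control were exposed to test compounds. Growth inhibition was measured relative to vehicle-treated controls.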

[13] = NCI Yeast Anticancer Drug Screen. Data for the mlh1 rad18 strain (AID 175); conditions: S. cerevisiae mlh1 rad18 strain growth inhibition, active compounds read high
In short: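 Growth inhibition of the yeast strain was measured after compound exposure and expressed relative to vehicle-treated controls. The strain carries defined defects in DNA damage repair.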

[14] = NCI Yeast Anticancer Drug Screen. Data for the rad18 strain (AID 177); conditions: S. cerevisiae rad18 mutant growth inhibition, active compounds read high
In short: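 Yeast carrying a defined DNA damage repair alteration were exposed to compounds. Growth inhibition was expressed relative to vehicle-treated controls.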

[15] = NCI Yeast Anticancer Drug Screen. Data for the rad14 strain (AID 159);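 also: 0% = growth of vehicle-treated control cultures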; conditions: S. cerevisiae rad14 strain growth inhibition, active compounds read high
In short: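 Readout: yeast growth inhibition, referenced to vehicle-only cultures. Strain bears a defined alteration in DNA damage repair.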

[16] = NCI Yeast Anticancer Drug Screen. Data for the sgs1 strain (AID 173);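 also: 0% = growth of vehicle-only control cultures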; conditions: S. cerevisiae sgs1 mutant, active compounds read high
In short: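 Yeast mutant strains carrying defined defects in DNA damage repair or cell cycle control were exposed to test compounds. Growth inhibition was scored against vehicle-treated controls.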

[17] = at 5.0 µM (retest, dose inferred, filed as 0.5)
[18] = at 50.0 µM (retest, dose inferred, filed as 5.0)

Measured: growth inhibition

CCOC(=O)c1cnc2c(C(F)(F)F)cccc2c1N=[N+]=[N-]
inactive: [1]; at 1.2 µM 3% | [1]; at 3.7 µM 2% | [1]; at 11.0 µM 2% | [1]; at 33.0 µM 42% | [2]; at 1.2 µM 10% | [2]; at 3.7 µM 1% | [2]; at 11.0 µM 1% | [2]; at 33.0 µM 37% | [3]; at 1.2 µM 4% | [3]; at 3.7 µM 0% | [3]; at 11.0 µM -5% | [4]; at 1.2 µM 0% | [4]; at 3.7 µM -2% | [4]; at 11.0 µM 1% | [4]; at 33.0 µM 52% | [5]; at 1.2 µM -6% | [5]; at 3.7 µM -17% | [5]; [17] 15% | [5]; at 11.0 µM 20% | [5]; at 33.0 µM 42% | [5]; [18] 8% | [5]; at 50.0 µM 29.4% | [6]; at 1.2 µM -3% | [6]; at 3.7 µM -4% | [6]; [17] 2% | [6]; at 11.0 µM -4% | [6]; at 33.0 µM 25% | [6]; [18] -5% | [6]; at 50.0 µM 17.6% | [7]; [17] 5% | [7]; [18] 31% | [7]; at 50.0 µM 0.9% | [8]; at 1.2 µM -1% | [8]; at 3.7 µM -1% | [8]; at 11.0 µM -2% | [8]; at 33.0 µM 21% | [9]; [17] 45% | [9]; [18] 24% | [10]; at 1.2 µM -2% | [10]; at 3.7 µM -3% | [10]; [17] -3% | [10]; at 11.0 µM -4% | [10]; at 33.0 µM 20% | [10]; at 50.0 µM 67.3% | [11]; at 1.2 µM -1% | [11]; at 3.7 µM 1% | [11]; at 11.0 µM 2% | [11]; at 33.0 µM 68% | [12]; at 1.2 µM -1% | [12]; at 3.7 µM 0% | [12]; at 11.0 µM -1% | [12]; at 33.0 µM 56% | [13]; [17] 1% | [13]; [18] 21% | [14]; at 1.2 µM -5% | [14]; at 3.7 µM -8% | [14]; at 11.0 µM -10% | [14]; at 33.0 µM 40%
active: [1]; at 100.0 µM 95% | [2]; at 100.0 µM 87% | [3]; at 33.0 µM 86% | [3]; at 100.0 µM 97% | [4]; at 100.0 µM 93% | [5]; at 100.0 µM 95% | [6]; at 100.0 µM 89% | [8]; at 100.0 µM 73% | [9]; at 50.0 µM 84.7% | [10]; [18] 91% | [10]; at 100.0 µM 92% | [11]; at 100.0 µM 99% | [12]; at 100.0 µM 98% | [13]; at 50.0 µM 94.8% | [14]; at 100.0 µM 94%

C(CCSC1=NCCN1)CSC1=NCCN1 (tested in a mixture with another compound)
inactive: [1]; at 1.2 µM 20% | [1]; at 3.7 µM 39% | [2]; at 1.2 µM -3% | [2]; at 3.7 µM 9% | [2]; at 11.0 µM 41% | [3]; at 1.2 µM 30% | [3]; at 3.7 µM 46% | [4]; at 1.2 µM -2% | [4]; at 3.7 µM 18% | [5]; at 1.2 µM 21% | [5]; at 3.7 µM 44% | [5]; [17] 59% | [6]; at 1.2 µM 5% | [6]; at 3.7 µM 28% | [6]; [17] 43% | [15]; at 1.2 µM 5% | [15]; at 3.7 µM 27% | [8]; at 1.2 µM -5% | [8]; at 3.7 µM 6% | [8]; at 11.0 µM 29% | [9]; [17] 16% | [10]; at 1.2 µM -8% | [10]; at 3.7 µM 12% | [10]; [17] 5% | [11]; at 1.2 µM -2% | [11]; at 3.7 µM 10% | [11]; at 11.0 µM 63% | [12]; at 1.2 µM 5% | [12]; at 3.7 µM 20% | [16]; at 1.2 µM 11% | [16]; at 3.7 µM 35% | [14]; at 1.2 µM 26% | [14]; at 3.7 µM 52%
active: [1]; at 11.0 µM 79% | [1]; at 33.0 µM 99% | [1]; at 100.0 µM 99% | [2]; at 33.0 µM 99% | [2]; at 100.0 µM 99% | [3]; at 11.0 µM 78% | [3]; at 33.0 µM 73% | [3]; at 100.0 µM 99% | [4]; at 11.0 µM 89% | [4]; at 33.0 µM 99% | [4]; at 100.0 µM 98% | [5]; at 11.0 µM 83% | [5]; at 33.0 µM 99% | [5]; [18] 98% | [5]; at 50.0 µM 99.2% | [5]; at 100.0 µM 98% | [6]; at 11.0 µM 94% | [6]; at 33.0 µM 99% | [6]; [18] 99% | [6]; at 50.0 µM 99.5% | [6]; at 100.0 µM 99% | [15]; at 11.0 µM 99% | [15]; at 33.0 µM 99% | [15]; at 100.0 µM 99% | [8]; at 33.0 µM 97% | [8]; at 100.0 µM 98% | [9]; [18] 98% | [9]; at 50.0 µM 97.6% | [10]; at 11.0 µM 94% | [10]; at 33.0 µM 99% | [10]; [18] 98% | [10]; at 50.0 µM 99% | [10]; at 100.0 µM 98% | [11]; at 33.0 µM 99% | [11]; at 100.0 µM 99% | [12]; at 11.0 µM 83% | [12]; at 33.0 µM 99% | [12]; at 100.0 µM 98% | [16]; at 11.0 µM 86% | [16]; at 33.0 µM 99% | [16]; at 100.0 µM 99% | [13]; [17] 77% | [13]; [18] 98% | [13]; at 50.0 µM 99% | [14]; at 11.0 µM 91% | [14]; at 33.0 µM 99% | [14]; at 100.0 µM 99%
